Rows were chosen to be rich in hits. Some 2.2% of all compounds tested hit in one or more screens of this group.
PTPN22 act: LYP (human) phosphatase activation. AID 697. Q9Y2R2. recombinant LYP, DiFMUP fluorescence; 0 = plate median, 100 = signal doubled. activation, % at 2 µM. 0.11% of 96,000 active;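 active = activation at 2 µM above a set limit, the mean plus 5 SD, cut at about 37% in these data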
PLAP activator: activators of human placental alkaline phosphatase. purified PLAP enzyme, luminescent substrate read-out; stronger effect = higher value. AID 696. 1.2% of 96,000 active. activation fold at 20 µM; in the data active = activation fold above about 2
MRP1 act: MRP-1 activation; H69AR cells + doxorubicin, viability rescue, CellTiter-Glo; viability increase, % at 10 µM; 0.61% of 140,000 active;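 active = viability gain under doxorubicin at or above a set limit, the compound median plus 3 SD, cut at about 4.7% in these data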;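 also: MRP-1 overexpressing cells given doxorubicin 25 µM after compound pretreatment; 18-22 h compound pretreatment then 72 h with doxorubicin before readout; 0% = doxorubicin-only wells and 100% = vehicle-treated cells without doxorubicin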
MRP resist rev: compounds reversing MRP-mediated drug resistance. H69AR cells + 2 uM doxorubicin, CellTiter-Glo, 72 h. differential viability (reversal), % at 10 µM. 0.04% of 85,000 active. AID 602;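 active = viability drop by adding the cancer drug above about 55%, with treated viability meeting a 40% cutoff, limit read from the data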;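 also: viability without doxorubicin minus viability with 2 µM doxorubicin for each compound; larger differential means the compound sensitizes cells more to doxorubicin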
LYP inh 2: blocks human PTPN22 phosphatase activity; Q9Y2R2; recombinant LYP catalytic domain, DiFMUP fluorescence; inhibition, % at 2 µM; 0.21% of 96,000 active;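 active = inhibition at 2 µM at or above a set limit, the screen mean plus 3 SD, cut at about 24% in these data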;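 also: 0% = DMSO with enzyme and 100% = enzyme fully blocked by orthovanadate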
FAK inh: inhibitors of human focal adhesion kinase; Q05397; biochemical FAK kinase activity assay; AID 727; inhibition, %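 (tested at 7 µM)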; 0.84% of 97,000 active; in the data active = inhibition above about 19%;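 also: 0% = DMSO and 100% = reference compound high control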
An asterisk follows results filed as active; x = no result shown.

SMILES | PTPN22 act | PLAP activator | MRP1 act | MRP resist rev | LYP inh 2 | FAK inh
O=C(COc1ccc(S(=O)(=O)N2CCCC2)cc1Cl)NC1CCCC1 | -5.1 | 1.1 | -0.2 | 7.5 | 4.2 | -1.4
Oc1c(CN2CCN(c3ccccn3)CC2)cc(Cl)c2cccnc12 | x | 1.8 | -5.0 | -0.4 | x | x
CCOc1ccc(-c2nc(C#N)c(N3CCCCCC3)o2)cc1 | -5.6 | 1.5 | 5.7* | -10.1 | 4.6 | 16.2
Cc1ccc(OCCN2CCN(C(=O)CCC(=O)Nc3nnc(C)s3)CC2)cc1 | 7.6 | x | 7.8* | 8.1 | -3.6 | 0.5
Cc1ccc(Cn2nnc3c(=O)[nH]c(C(=O)NCc4ccco4)nc32)cc1 | x | 2* | -1.6 | 9.9 | x | x
Cc1ccc(NC(=O)N2CCN(Cc3ccc4c(c3)OCO4)CC2)cc1 | 0.7 | 2* | -1.7 | 9.5 | 2.6 | 3.9
CC(C)c1nnc(NC(=O)CSc2nc3ccccc3s2)s1 | 8.9 | 1.4 | -0.9 | -0.9 | -10.0 | -2.9
COc1ccc(-c2nc(C(N)=O)c3[nH]c(=O)n(-c4ccccc4OC)c3n2)c(OC)c1 | 0.4 | 2.4* | -3.7 | -30.0 | -3.2 | -2.0
CCCOC(=S)NC(=O)c1sc2ccccc2c1Cl | -4.8 | 0.9 | 5.7* | x | 8.2 | -5.9
Cc1nn(C)c(C(=O)NNC(=S)NCC(C)C)c1Cl | x | x | -1.5 | x | x | x
Cc1ccc(S(=O)(=O)NC(=O)c2cc(C)n(-c3ccc(N(C)C)cc3)c2C)cc1 | x | x | -0.3 | x | x | x
CC(=O)OCc1c(C(F)(F)F)nn(C)c1SCc1ccc(Cl)cc1 | -4.1 | 0.8 | 0.8 | 11.1 | 4.7 | 0.7
N#CC1=C2C=Cc3ccccc3N2CCCC1=O | x | 0.9 | 7.3* | 1.3 | x | x
CCCCCCCC(=O)NN=C1CCN(Cc2ccccc2)CC1 | x | x | 1.7 | x | x | x
Cc1ccc(O)c(-c2cc(-c3ccccc3C)[nH]n2)c1 | 7.4 | 1.6 | -5.8 | -1.0 | -8.4 | 2.7
NC1=NC2(CCCCC2)N=C(Nc2ccc(Br)cc2)N1 | x | x | -1.8 | x | x | x
COc1ccc(C(=O)Nc2ccc(Cl)c(S(=O)(=O)Nc3ccccc3OC)c2)cc1 | x | x | 9.2* | x | x | x
CCCCNC(C(=O)Nc1ccc(Cl)c([N+](=O)[O-])c1)c1ccccc1 (stereo not given) | x | x | -0.3 | x | x | x
O=C(CCN1C(=O)/C(=C/c2ccc(F)cc2)SC1=S)NNC(=O)c1cccnc1 | x | x | 3.5 | x | x | x
Cc1cc(Cl)c(S(=O)(=O)N2CCCC2)cc1OCC(=O)NC1CCCCC1 | 8.2 | 2* | 1.5 | 1.8 | -5.4 | 1.4
Nc1nc(SCC(=O)Nc2cc(-c3ccccc3)nn2-c2ccccc2)n[nH]1 | 0.3 | x | -1.0 | x | -1.7 | 4.5
Cc1cccc(Nc2nnc(SCc3cn4ccsc4n3)s2)c1 | 1.0 | 2.1* | -2.9 | 2.3 | -1.1 | 2.8
C/C(=N\NC(=O)C1COc2ccccc2O1)c1ccc(C)o1 (stereo not given) | 2.8 | 2* | 0.2 | x | -3.0 | 0.8
O=C(c1ccco1)N1CCN(c2nc(C3CC3)nc3c2nnn3Cc2ccccc2Cl)CC1 | -9.9 | x | 7.0* | -6.1 | 9.5 | -1.4
COc1ccc(OC)c(-c2nc(C(N)=O)c3[nH]c(=O)n(-c4ccc(F)cc4)c3n2)c1 | -9.0 | 1.5 | -1.6 | -0.3 | 5.5 | 0.5
SMILES | PTPN22 act | PLAP activator | MRP1 act | MRP resist rev | LYP inh 2 | FAK inh
Cc1ccccc1Cn1ccc(=NCc2ccccc2)cc1 | x | x | -2.6 | x | x | x
O=c1/c(=C/c2cn(-c3ccccc3)nc2-c2ccc(F)cc2)sc2nc3ccccc3n12 | -7.7 | 1.1 | -1.6 | x | 10.8 | 2.8
Cc1nc2ncnn2c(N2CCCC(C(=O)Nc3ccc4c(c3)CCC4)C2)c1C (stereo not given) | x | 2.1* | -1.0 | -17.2 | x | x
O=C(Nc1nc(COc2ccccc2)cs1)c1ccccc1F | x | x | 5.3* | x | x | x
CC1CCCN(C(=O)COC(=O)c2n[nH]c3ccccc23)C1 (stereo not given) | -8.2 | 2* | -2.5 | 11.8 | 5.3 | 2.2
O=C(O)c1cc(-c2ccccn2)n[nH]1 | -5.9 | 2.5* | -0.1 | 9.8 | 6.2 | -2.6
CCC(C)OC(=O)C1=C(C)O[C@]23OC(N)=C(C#N)[C@]12C(=O)c1ccccc13 (stereo not given in full) | 0.7 | x | -2.2 | 3.9 | -1.4 | -0.6
CCC(C(=O)Nc1cc(C(=O)Nc2cc(C)ccn2)ccc1Cl)c1ccccc1 (stereo not given) | x | x | 1.1 | x | x | x
COc1ccc(C(=O)/C=C/c2ccc(OC)c(CN3CCOCC3)c2)cc1 | x | x | -4.5 | x | x | x
Cc1ccc2n(n1)c(=O)c(Cc1ccccc1)c([O-])[n+]2-c1ccccc1 | x | x | -2.4 | x | x | x
COc1ccc(C(=O)Oc2c(CN3CCOCC3)cc(Cl)c3cccnc23)cc1 | 0.4 | 2* | -2.2 | 1.7 | -1.7 | -2.0
CCN(CC)S(=O)(=O)c1cc(NC(=O)C(C)OC(=O)c2[nH]c(C)c(C(C)=O)c2C)ccc1C (stereo not given) | x | x | -1.1 | x | x | x

Bioassay records from PubChem.
